Measurements: PubChem BioAssay (NCI)
About 79,000 compounds went through this panel and 15% of them were active in at least one assay; those are over-represented in the sample as a whole. Calls of active or inactive are those of the source. Cut-off read from the data, not from the text of the source: active = growth inhibition above about 70%; inactive = the rest.

Key:
[1] = NCI Yeast Anticancer Drug Screen. Data for the rad50 strain (AID 155);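 note: 0% = growth of vehicle-only cultures of the same strain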; conditions: S. cerevisiae rad50 strain growth inhibition, stronger effect = higher value
Summary of the method: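 Growth of the mutant yeast was measured after compound exposure and referenced to vehicle-treated cultures.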

[2] = NCI Yeast Anticancer Drug Screen. Data for the mec2-1 strain (AID 157); conditions: S. cerevisiae mec2-1 strain, stronger effect = higher value
Summary of the method: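 mec2-1 yeast strain, carrying an alteration in DNA damage repair or cell cycle control, was exposed to compounds; growth inhibition was measured relative to vehicle-treated controls.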

[3] = NCI Yeast Anticancer Drug Screen. Data for the sgs1 mgt1 strain (AID 161);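 note: 0% = growth of cultures given vehicle only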; conditions: S. cerevisiae sgs1 mgt1 strain, stronger effect = higher value
Summary of the method: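 This yeast growth screen uses a strain with defined DNA-repair lesions; compound-treated growth is compared with vehicle-treated growth.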

[4] = NCI Yeast Anticancer Drug Screen. Data for the cln2 rad14 strain (AID 165);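 note: 0% = growth equal to vehicle treated cultures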; conditions: S. cerevisiae cln2 rad14 strain, stronger effect = higher value
Summary of the method: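 Yeast carrying cln2 and rad14 alterations (cell cycle control and DNA damage repair) were exposed to compounds. Growth inhibition was measured against vehicle-treated controls.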

[5] = NCI Yeast Anticancer Drug Screen. Data for the bub3 strain (AID 167); conditions: S. cerevisiae bub3 mutant strain, stronger effect = higher value
Summary of the method: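 Whole-cell yeast assay. The mutant strain was incubated with compounds, and growth inhibition was determined by comparison with vehicle-treated cells.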

[6] = NCI Yeast Anticancer Drug Screen. Data for the mlh1 rad18 strain (AID 175); conditions: S. cerevisiae mlh1 rad18 strain growth inhibition, stronger effect = higher value
Summary of the method: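 Growth inhibition of the yeast strain was measured after compound exposure and expressed relative to vehicle-treated controls. The strain carries defined defects in DNA damage repair.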

[7] = at 5.0 µM (retest, dose inferred, filed as 0.5)
[8] = at 50.0 µM (retest, dose inferred, filed as 5.0)

Structure (SMILES)	growth inhibition [1, 7]	growth inhibition [1, 8]	growth inhibition ([1]; at 50.0 µM)	growth inhibition [2, 7]	growth inhibition [2, 8]	growth inhibition ([2]; at 50.0 µM)	growth inhibition [3, 7]	growth inhibition [3, 8]	growth inhibition ([3]; at 50.0 µM)	growth inhibition [4, 7]	growth inhibition [4, 8]	growth inhibition ([4]; at 50.0 µM)	growth inhibition [5, 7]	growth inhibition [5, 8]	growth inhibition ([5]; at 50.0 µM)	growth inhibition [6, 7]	growth inhibition [6, 8]	growth inhibition ([6]; at 50.0 µM)
CCS(=O)(=O)/C=C(\C#Cc1ccccc1)c1ccccc1	9% (inactive)	84% (active)	79.2% (active)	-1% (inactive)	95% (active)	82.4% (active)	5% (inactive)	90% (active)	83.7% (active)	12% (inactive)	81% (active)	80.3% (active)	11% (inactive)	99% (active)	87.5% (active)	6% (inactive)	94% (active)	92.2% (active)
O=C(NNC(=O)c1cccc(C(=O)NNC(=O)c2ccc(Cl)c(Cl)c2)n1)c1ccc(Cl)c(Cl)c1	35% (inactive)	64% (inactive)	44.5% (inactive)	37% (inactive)	66% (inactive)	45.8% (inactive)	47% (inactive)	62% (inactive)	52.7% (inactive)	54% (inactive)	76% (active)	81.4% (active)	61% (inactive)	80% (active)	70.2% (active)	49% (inactive)	71% (active)	51.4% (inactive)
Cc1c[n+](=O)c2ccccc2n1[O-]	-21% (inactive)	10% (inactive)	2.6% (inactive)	-14% (inactive)	-16% (inactive)	-16.6% (inactive)	-9% (inactive)	-7% (inactive)	-20.4% (inactive)	8% (inactive)	1% (inactive)	70.8% (active)	13% (inactive)	-11% (inactive)	-10.6% (inactive)	-11% (inactive)	-6% (inactive)	-0.1% (inactive)
CNC(=O)N1N[C@H](c2ccccc2)[C@@H]1c1ccccc1	25% (inactive)	69% (inactive)	30.6% (inactive)	15% (inactive)	50% (inactive)	35% (inactive)	21% (inactive)	63% (inactive)	47.4% (inactive)	20% (inactive)	32% (inactive)	36.9% (inactive)	29% (inactive)	72% (active)	46.9% (inactive)	23% (inactive)	60% (inactive)	-14.1% (inactive)
CN(C)CCCNc1ccc(O)c2sc3ccccc3c(=O)c12	4% (inactive)	14% (inactive)	69.7% (inactive)	-5% (inactive)	33% (inactive)	34.6% (inactive)	-5% (inactive)	20% (inactive)	63.6% (inactive)	-3% (inactive)	-11% (inactive)	15.6% (inactive)	5% (inactive)	25% (inactive)	24.4% (inactive)	0% (inactive)	23% (inactive)	72% (active)
COC(=O)c1c(C(N)=O)c(C)n(NC(=O)c2ccccc2)c1C	-6% (inactive)	4% (inactive)	5.75% (inactive)	-5% (inactive)	-1% (inactive)	2.7% (inactive)	-6% (inactive)	0% (inactive)	11.1% (inactive)	-4% (inactive)	6% (inactive)	38.9% (inactive)	-4% (inactive)	3% (inactive)	-2.65% (inactive)	-4% (inactive)	0% (inactive)	11.5% (inactive)
